These results are taken from paper PMC5540273 (PLoS ONE, 2017).

The test system of one experiment is T1, LOK.
T1 construct: gene STK10

The next experiment concerns T2, IKK-alpha.
T2 construct: gene CHUK

In another experiment the test system is T3, IKK-beta.
T3 construct: gene IKBKB

Experiment [1] has as its system JAK1(JH1domain-catalytic).
Experiment [2] has as its system JAK2(JH1domain-catalytic).
For a further experiment, the system named is T4, JNK3.
T4 construct: gene MAPK10

Another experiment has as its system T5, LZK.
T5 construct: gene MAP3K13
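Further: kd values determined as follow-up on hits from a single-replicate KINOMEscan panel screen.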

As a reminder, the Kd is the equilibrium constant for the complex coming apart. Lower therefore signals a tighter complex. For the compound `Cc1nnc(-c2ccc3occ(-c4ccc(S(C)=O)cc4)c3c2)[nH]1` (centres unmarked), the Kd was 0.34 µM in the experiment on HIPK3 and above 10 µM with LOK.

In the experiment with HUNK, `Cc1c(O)cccc1Nc1ccnc2ccc(C(F)(F)F)cc12.Cl` [GW466413] yielded a Kd above 10 µM.

As to `O=C1NC(=O)C(N2CCc3ccccc32)=C1c1ccccc1Cl` [SB-373598], the Kd with IKK-alpha and in the experiment on LTK was above 10 µM each time.

With `O=S(=O)(c1ccc(-c2ccnc3[nH]ccc23)cc1)N1CCCC1` [GSK846226], the Kd in the experiment on IKK-beta turned out to be 0.27 µM.

In the experiment with IKK-beta, `CC(C)(C)c1ccc(C(=O)Nc2cn3cc(Cl)ccc3n2)cc1` registered a Kd above 10 µM.

For the compound `Cc1cc(N2Cc3ccccc3C2)nc(Nc2ccc(S(=O)(=O)N3CCOCC3)cc2)n1.Cl` [GSK1669917], in the experiment with INSR, the Kd is above 10 µM.

In the case of `COc1cc2ncnc(Nc3ccc4nc(-c5ccccc5)[nH]c4c3)c2cc1OC.Cl` [GW282450], the Kd with INSR was above 10 µM.

The compound `Cc1c(Cn2ccn3c(=O)cc(N4CCOCC4)nc23)cccc1C(F)(F)F` [GSK2289044] had a Kd in [1] above 10 µM.

For the compound `COc1ccc(CNC(=O)NC2CCN(c3ccnc(Nc4cc(OC)c(OC)c(OC)c4)n3)C2)cc1` (centres unmarked) [GSK1379748], binding in experiment [2] was characterised by a dissociation constant (Kd) of 0.35 µM.

With `COC(=O)c1c(-c2ccccc2)c2cc(OC)ccc2c(=O)n1Cc1ccccc1`, the Kd in the experiment on JNK3 worked out at 0.11 µM.

In the experiment with LIMK1, `Cn1ccc2ncnc(Oc3cccc(C(=O)Nc4ccccc4)c3)c21` displayed a Kd above 10 µM.

Take `COc1ccc(C2=C(Nc3cccc(C(=O)O)c3)C(=O)NC2=O)cc1` [SB-390765]: the Kd with LIMK1 was above 10 µM.

As for `Nc1ncnc2[nH]c(-c3ccccc3)nc12` [AH5015], in the experiment on LTK, the Kd is above 10 µM.

With `O=C(O)COc1ncnc2cc(-c3ccc4[nH]ncc4c3)sc12`, the Kd in the experiment on LTK was above 10 µM.

`O=c1cc(N2CCOCC2)nc2n(Cc3cccc(Cl)c3Cl)ccn12` [GSK2286295] gave a Kd with LYN above 10 µM.

On to `O=C(Nc1n[nH]c2cc(-c3cccc(F)c3F)ccc12)C1CC1` [SB-733894], for which the Kd in the experiment on LZK is above 10 µM.

In turn, `COc1cccc(-c2cc(-c3c[nH]nc3-c3ccccn3)ccn2)c1` [GW680338] returned a Kd with MAK above 10 µM.

In turn, `Cc1cc(-c2ccc3c(c2)CC[C@@H](N[C@@H](C)c2ccccc2)C3)cnc1N.Cl` [GW412617] registered a Kd in the experiment on MAP4K2 of 0.043 µM.
